Screen size: about 44,000 compounds; about 370 (0.84%) were called active. No rule for the calls is given here. For the sample, actives were picked, then their nearest neighbours and some compounds at random.
experiment: compounds raising algal triacylglycerol storage – qHTS, Chlamydomonas reinhardtii, primary screen (AID 1159537); details: Chlamydomonas reinhardtii TAG, Nile Red fluorescence, 72 h; screened at 10 µM (by protocol);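 also: hits raise Nile Red signal meaning more stored TAG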

| Structure (SMILES) | outcome |
| --- | --- |
| Cc1ccc2c(Cl)c(C(=O)Nc3cc(S(N)(=O)=O)ccc3C)sc2c1 | inactive |
| Cc1cccc(C)c1OCC(=O)Nc1ccc([N+](=O)[O-])cc1 | inactive |
| O=C(NCCCN1CCOCC1)c1ccccc1Br | inactive |
| OCCN(Cc1ccccc1)Cc1ccc(-c2ccccc2)cc1 | inactive |
| CCCC(=O)Nc1cccc(NC(=O)COc2ccc(C)c(C)c2)c1 | inactive |
| Clc1ccc(-c2nnc3ccc(NCc4ccccc4)nn23)cc1 | inactive |
| CCn1c2c(c3cc([N+](=O)[O-])ccc31)CCCC2=O | inactive |
| CCOc1ccc(CN2CCCN(C)CC2)cc1 | inactive |
| CCOc1ccccc1NC(=O)COc1ccc(Br)c(C)c1 | inactive |
| Cc1ccc(OCCOCCN2CCOCC2)c([N+](=O)[O-])c1 | active |
| COc1ccc(N(CC(=O)N(C)Cc2ccccc2)S(C)(=O)=O)cc1OC | inactive |
| COC(=O)NC(c1ccc(Br)cc1)C(Cl)(Cl)Cl (stereo unspecified) | inactive |
| CCOc1ccc(-c2cc(C(=O)NCc3ccccn3)c3ccccc3n2)cc1 | inactive |
| CC(=O)c1nc2cc([N+](=O)[O-])ccc2n1Cc1ccccc1 | active |
| COc1cc(C(=O)Nc2sc3c(c2C(N)=O)CCC3)cc(OC)c1OC | inactive |
| COc1ccc(-c2cc(C(=O)Nc3cccnc3)c3ccccc3n2)cc1 | inactive |
| O=[N+]([O-])c1ccccc1OCCCCN1CCCCC1 | inactive |
| Clc1ccccc1OCCCCN1CCOCC1 | active |
| COc1ccc(-c2cn3c4ccccc4n(CCN4CCOCC4)c3n2)cc1 | inactive |
| CNC(=O)C(=O)NCCc1ccccc1 | inactive |
| CCN(CC)CCCOc1ccc(C)cc1[N+](=O)[O-] | inactive |
| O=C(Nc1ccc(C(=O)N2CCOCC2)cc1)C1COc2ccccc2O1 (stereo unspecified) | inactive |
| COc1ccccc1N1CCN(S(=O)(=O)c2cccc3cccnc23)CC1 | inactive |
| COc1ccccc1N(CC(=O)NC12CC3CC(CC(C3)C1)C2)S(=O)(=O)c1ccccc1 | inactive |
| CCOc1ccccc1NC1=NS(=O)(=O)c2ccccc21 | inactive |
| Cc1cccc(OCC(=O)Nc2cc(-c3nc4ncccc4o3)ccc2C)c1 | inactive |

| Structure (SMILES) | outcome |
| --- | --- |
| Fc1ccccc1OCCN1CCCC1 | inactive |
| CC(=O)c1nc2ccccc2n1Cc1ccccc1 | inactive |
| CC(=O)NC1=C(N2CCN(Cc3ccccc3)CC2)C(=O)c2ccccc2C1=O | active |
| O=C(O)c1ccccc1C(=O)c1ccc(O)cc1O | inactive |
| CCOC(=O)N1CCN(C2CCN(CC)CC2)CC1 | inactive |
| CCOc1ccccc1C(=O)Nc1ccc([N+](=O)[O-])cc1OC | inactive |
| NC(=O)c1sc2cc([N+](=O)[O-])ccc2c1Cl | inactive |
| CCC1CCC(N2CCN(CC)CC2)CC1 (stereo unspecified) | active |
| CCc1ccc(OCCN2CCCC(C)C2)cc1 (stereo unspecified) | inactive |
| O=C(NCc1cccnc1)C(CCO)Sc1nc2sc3c(c2c(=O)[nH]1)CCCC3 (stereo unspecified) | inactive |
| CCOc1ccc(NC(=O)C(=O)NCc2ccccc2OC)cc1 | inactive |
| Cc1cc(OCCN2CCN(C)CC2)ccc1C(C)C | active |
| COc1ccccc1CNC1CCC(C)C1 (stereo unspecified) | inactive |
| CS(=O)(=O)N1CCN(c2ccc(C(=O)NC3C4CC5CC(C4)CC3C5)cc2[N+](=O)[O-])CC1 (stereo unspecified) | inactive |
| O=C(COc1cccc([N+](=O)[O-])c1)Nc1ccc(-c2nnc(-c3ccco3)o2)cc1 | inactive |
| O=C(c1ccc(C#CC2(O)CCCCC2)cc1)N1CCN(c2ccccc2Cl)CC1 | inactive |
| O=C(CCN1CCCC1)Nc1ccc2c(c1)CCC2 | inactive |
| Cc1cc(C)c2nc(C)cc(Nc3ccc4c(c3)OCCO4)c2c1 | inactive |
| CC(=O)NS(=O)(=O)c1ccc(NC(=O)C2C3C=CC(C3)C2C(=O)O)cc1 (stereo unspecified) | inactive |
| COc1ccc(CSc2nnc(-c3ccc(Cl)cc3Cl)o2)cc1[N+](=O)[O-] | inactive |
| O=C(CCCc1ccccc1)Nc1cccc(Cl)c1 | inactive |
| CNC(=O)CN(c1ccc(F)cc1)S(C)(=O)=O | inactive |
| COc1ccc(CC(=O)NC(c2ccccc2)c2ccccc2)cc1OC | inactive |
| O=C(Nc1ccccc1C(=O)NCCN1CCOCC1)c1cccc(I)c1 | inactive |
| Clc1cc(Br)ccc1OCCCCN1CCOCC1 | active |
| Cc1cc(N/C=C/C(=O)c2cccs2)no1 | inactive |

| Structure (SMILES) | outcome |
| --- | --- |
| Cn1c(SCC(=O)Nc2ccccc2)nc2ccccc21 | inactive |
| COc1ccccc1OCCNc1cc(N2CCOCC2)ccc1[N+](=O)[O-] | inactive |
| Clc1ccc(OCCN2CCCCCC2)cc1 | inactive |
| O=C1CCC(=O)N1c1ccc(S(=O)(=O)c2ccc(N3C(=O)CCC3=O)cc2)cc1 | inactive |
| Cc1ccc(C(=O)c2ccc(N3CCN(C)CC3)c([N+](=O)[O-])c2)cc1 | active |
| c1ccc(CCc2nc(-c3ccncc3)no2)cc1 | active |
| CC1(C)Cc2ccccc2/C(=C(\C#N)C(=O)Nc2cccc([N+](=O)[O-])c2)N1 | inactive |
| CCOc1ccc2nc(SCC(=O)NC(C)=O)sc2c1 | inactive |
| CC(=O)Nc1ccc(CN2CCOCC2)cc1 | inactive |
| O=[N+]([O-])c1ccccc1/C=C/CN1CCN(C/C=C/c2ccccc2)CC1 | inactive |
| O=C1C(=O)N(c2ccccc2)C(c2ccccc2[N+](=O)[O-])C1=C(O)c1ccccc1 (stereo unspecified) | inactive |
| Clc1ccc(OCCCCN2CCOCC2)c(Br)c1 | active |
| CCCCOc1ccc(N2C(=O)CC(N3CCN(c4ccccn4)CC3)C2=O)cc1 (stereo unspecified) | inactive |
| CCOc1ccc(C(=O)NCCc2ccc(F)cc2)cc1 | inactive |
| CCOc1ccc(NC(=O)C(=O)NCCc2ccc(Cl)cc2)cc1 | inactive |
| CCc1ccc(OCC(=O)Nc2ccc(F)cc2)cc1 | inactive |
| O=C(c1ccc(CN2CCOCC2)cc1)N(Cc1ccccc1)Cc1ccccc1 | active |
| O=C(NCc1cccnc1)C(O)(c1ccccc1)c1ccccc1 | inactive |
| Cc1ccc2oc(-c3ccc(C)c(N)c3)nc2c1 | inactive |
| COc1ccc(Nc2nc(Nc3ccc(OC)cc3)nc(N3CCNCC3)n2)cc1 | inactive |
| CC1CCCN(CCCCOc2ccccc2F)C1 (stereo unspecified) | inactive |
| N#CC1=C(SCc2ccccc2)NC(=O)CC1c1ccc(Br)cc1 (stereo unspecified) | inactive |
| Cc1ccc(SCC(=O)Nc2ccc3c(c2)OCCO3)cc1 | inactive |
| Cc1ccc(S(=O)(=O)N2CCC(N3CCCCCC3)CC2)cc1 | inactive |
| O=C1CC(N2CCCCCC2)C(=O)N1c1ccccc1 (stereo unspecified) | inactive |
| O=C(COc1ccc(Br)cc1Cl)NCCO | inactive |

| Structure (SMILES) | outcome |
| --- | --- |
| Cc1cccc(NC(=O)C(=O)NC(C)c2ccccc2)c1 (stereo unspecified) | inactive |
| COc1cccc(CN2CCN(C/C=C/c3ccccc3)CC2)c1OC | inactive |
| Cc1cc(C)c(NC(=O)c2ccc(F)cc2)c(C)c1 | inactive |
| C=CCNC(=O)COc1ccc(C)cc1Br | inactive |
| CC(=O)Nc1ccc(NC(=O)c2ccc(F)cc2)cc1 | inactive |
| COc1cc(C=O)ccc1OCCOc1ccc(C)cc1Br | inactive |
| Cc1cc(=O)[nH]c(SCc2ccc(Cl)cc2)n1 | inactive |
| O=[N+]([O-])c1ccc(S(=O)(=O)Nc2cc(Cl)ccc2O)cc1 | inactive |
| CC(C)(C)C1CCC(NCc2ccncc2)CC1 (stereo unspecified) | active |
| Cc1ccccc1-c1nc(-c2ccncc2)no1 | inactive |
| O=C(COc1ccc(Cl)cc1)Nc1ccc(F)c(F)c1 | inactive |
| Cc1cc(OCCN2CCOCC2)nc(NCc2ccccc2)n1 | inactive |
| Cc1cccc(NC(=O)c2ccc(Cl)c(Cl)c2)c1C | inactive |
| NNc1ncnc2sc3c(c12)CCCC3 | inactive |
| CCc1ccc(N2CC(C(=O)NC(C)CC)CC2=O)cc1 (stereo unspecified) | inactive |
| CS(=O)(=O)N(Cc1ccc(C(=O)Nc2cccnc2)cc1)c1ccccc1 | inactive |
| CCCCOc1ccc(N2C(=O)CC(N3CCN(c4ncccn4)CC3)C2=O)cc1 (stereo unspecified) | inactive |
| O=C(Cc1ccc(Cl)cc1)N1CCN(c2ccc(Cl)cc2[N+](=O)[O-])CC1 | inactive |
| O=C(Nc1cccc(Cl)c1Cl)c1ccc(CN2CCOCC2)cc1 | inactive |
| O=C(Cc1ccc(F)cc1)NCc1ccncc1 | inactive |
| CS(=O)(=O)N(CC(=O)N1CCCCCC1)c1cccc(Cl)c1Cl | inactive |
| CCc1ccc(NC(=O)Nc2ccccc2)cc1 | inactive |
| COc1cccc(NC(=O)Nc2nnc(-c3cccc(OC)c3)s2)c1 | inactive |

— PubChem BioAssay AID1159537 (DiRusso Lab, Biochemistry Department, University of Nebraska, 2015)
